Screening data (PubChem)
Compounds with a hit are over-represented: about 1.3% of the library has one in this group of screens.
NR5A2 inv ag – suppresses constitutive activity of human LRH-1; O00482; HEK293T StAR-luciferase reporter, LRH-1 transfected, 24 h; 0.13% of 360,000 active; inhibition, % at 3.6 µM;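 active means inhibition above the mean inhibition of all tested compounds plus 3 SD, cut at about 73% in these data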;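 further: 0% = DMSO wells and 100% = reporter-only cells lacking LRH-1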
COUP-TFII inh – NR2F2 (human) inhibition, primary screen; P24468; HEK293T NGFI-A luciferase reporter, luminescence; inhibition, % at 8.6 µM; 0.7% of 370,000 active;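 active means inhibition above a per-plate cutoff, mean inhibition of test wells between control levels plus 3 SD, cut at about 38% in these data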;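 further: cells cotransfected with COUP-TFII expression vector driving the NGFI-A reporter; 0% = median of COUP-TF2 test wells and 100% = reporter-only cells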
NCOA1 inh – human NCOA1 inhibition; Q15788; HEK293 GAL4-SRC1 luciferase reporter, luminescence; inhibition, % at 3.6 µM; 0.12% of 360,000 active; AID 588354;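 active means inhibition above the campaign mean plus 3 SD, with each screening campaign given its own cutoff, cut at about 60% in these data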;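 further: 0% = DMSO treated cells and 100% = gossypol at 36 µM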
SRC2 inh – inhibits human steroid receptor coactivator 2; Q15596; HEK293 GAL4-SRC2 luciferase reporter, luminescence; inhibition, % at 9 µM; 0.17% of 370,000 active;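 active means inhibition above the mean inhibition of all tested compounds plus 3 SD, set per campaign, cut at about 52% in these data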;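 further: 0% = DMSO treated cells and 100% = cells given Gossypol at 36 µM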
NCOA3 inh – inhibits human SRC3 coactivator. 0.17% of 360,000 active. Q9Y6Q9. inhibition, % at 3.6 µM. AID 588352. HEK293 GAL4-SRC3 luciferase reporter, luminescence;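 active means inhibition above a per-campaign cutoff, the mean of all compounds plus 3 SD, cut at about 60% in these data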;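 further: 0% = DMSO-treated cells and 100% = gossypol-treated cells at 36 µM; higher means less SRC3-driven luciferase light from the GAL4 reporter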
Target sequence (Q9Y6Q9 whole entry, looked up, the tested form may be a part): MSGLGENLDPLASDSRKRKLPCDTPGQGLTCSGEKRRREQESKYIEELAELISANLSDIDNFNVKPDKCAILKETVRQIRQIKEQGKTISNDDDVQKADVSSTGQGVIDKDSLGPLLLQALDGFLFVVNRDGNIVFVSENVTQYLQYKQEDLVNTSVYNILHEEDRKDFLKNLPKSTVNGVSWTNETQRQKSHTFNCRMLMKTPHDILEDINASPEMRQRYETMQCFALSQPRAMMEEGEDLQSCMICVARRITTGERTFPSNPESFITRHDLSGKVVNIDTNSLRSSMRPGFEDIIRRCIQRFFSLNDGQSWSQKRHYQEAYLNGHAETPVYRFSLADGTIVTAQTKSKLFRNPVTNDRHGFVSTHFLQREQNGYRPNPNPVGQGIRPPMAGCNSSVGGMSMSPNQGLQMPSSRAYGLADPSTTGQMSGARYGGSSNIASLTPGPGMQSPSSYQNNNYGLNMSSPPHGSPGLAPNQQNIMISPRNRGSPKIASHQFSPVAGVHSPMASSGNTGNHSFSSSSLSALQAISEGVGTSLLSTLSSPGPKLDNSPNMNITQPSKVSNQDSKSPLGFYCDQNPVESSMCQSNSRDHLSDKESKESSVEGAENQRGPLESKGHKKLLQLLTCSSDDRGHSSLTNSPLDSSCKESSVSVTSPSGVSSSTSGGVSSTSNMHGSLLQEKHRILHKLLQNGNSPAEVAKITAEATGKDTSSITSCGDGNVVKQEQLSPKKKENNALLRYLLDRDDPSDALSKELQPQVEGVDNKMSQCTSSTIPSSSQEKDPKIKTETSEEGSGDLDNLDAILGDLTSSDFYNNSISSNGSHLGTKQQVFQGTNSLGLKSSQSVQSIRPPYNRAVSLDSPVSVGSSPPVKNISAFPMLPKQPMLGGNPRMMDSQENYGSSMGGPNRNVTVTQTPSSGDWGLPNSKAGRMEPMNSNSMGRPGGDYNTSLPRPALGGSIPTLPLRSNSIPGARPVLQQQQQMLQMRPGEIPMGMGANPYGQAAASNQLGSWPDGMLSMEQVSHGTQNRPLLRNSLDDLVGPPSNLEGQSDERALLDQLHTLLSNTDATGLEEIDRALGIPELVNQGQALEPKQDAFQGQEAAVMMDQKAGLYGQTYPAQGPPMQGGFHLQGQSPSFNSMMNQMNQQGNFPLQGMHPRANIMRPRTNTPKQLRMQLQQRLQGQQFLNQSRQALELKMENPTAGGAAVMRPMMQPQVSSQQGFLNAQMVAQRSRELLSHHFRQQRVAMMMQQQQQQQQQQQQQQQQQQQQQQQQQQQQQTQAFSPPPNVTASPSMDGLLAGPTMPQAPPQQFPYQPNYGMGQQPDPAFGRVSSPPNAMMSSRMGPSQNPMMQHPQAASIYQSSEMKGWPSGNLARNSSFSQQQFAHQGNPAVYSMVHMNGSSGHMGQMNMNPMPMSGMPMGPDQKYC
Gli-Sufu block – blocks Gli-Sufu signaling in a luciferase reporter | Sufu-KO-LIGHT fibroblasts, Gli luciferase reporter luminescence | inhibition, % at 5 µM | 0.74% of 340,000 active | AID 588413;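 active means inhibition above about 55%, limit read from the data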;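 further: 0% = DMSO-treated cells and 100% = wells with medium but no cells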
Gli antag conf – confirmation of Gli-SUFU pathway antagonists. inhibition, % at 5 µM. 40% of 2,500 active. Sufu-KO-LIGHT cells, Gli luciferase reporter, luminescence. shares compounds with Gli-Sufu block;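 active means mean inhibition at 5 µM reaching about 45%, limit read from the data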;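 further: plate controls were DMSO-treated cells for no effect and wells lacking cells for full effect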
Gli cytotox – cytotoxic in Gli-SUFU antagonist counter-screen; shares compounds with Gli-Sufu block; Sufu-KO-LIGHT cells cytotoxicity, ATP luminescence; cytotoxicity, % at 5 µM; 32% of 2,500 active;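 active means mean cytotoxicity at 5 µM above about 25%, limit read from the data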;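 further: cells exposed to compound overnight for roughly 16 to 18 hours; plate controls were DMSO wells with cells for no effect and medium without cells for full effect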
Wnt3a counter – Wnt3a reporter inhibition counter-screen; shares compounds with Gli-Sufu block; Wnt-LIGHT cells, Wnt3a-driven luciferase reporter, luminescence; inhibition, % at 6.25 µM; 20% of 2,500 active;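 active means mean inhibition above about 25%, limit read from the data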
Gal4-VP16 ctr – counter-screen for COUP-TFII antagonists: inhibitors of VP16; shares compounds with COUP-TFII inh; HEK293 Gal4-VP16 luciferase reporter, luminescence; inhibition, % at 8.5 µM; 25% of 2,500 active; AID 687007; in the data active means inhibition above about 13%
COUP-TFII conf – confirmation of human COUP-TFII (NR2F2) inhibitors; shares compounds with COUP-TFII inh; HEK293 NGFI-A luciferase reporter, luminescence; inhibition, % at 8.5 µM; 45% of 2,500 active; AID 687008;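 active means mean inhibition over three repeats above a set limit taken from the earlier primary screen, cut at about 38% in these data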;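 further: 100% = cells given the luciferase reporter alone without the COUP-TF2 vector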
Active calls of the source: *; x = no result shown; ! = not active in a repeat.

SMILES | NR5A2 inv ag | COUP-TFII inh | NCOA1 inh | SRC2 inh | NCOA3 inh | Gli-Sufu block | Gli antag conf | Gli cytotox | Wnt3a counter | Gal4-VP16 ctr | COUP-TFII conf
O=C1N(c2ccccc2)CC2CC(c3ccccc3)N3CCCC123 (stereo unspecified) | x | -9 | x | 23 | x | x | x | x | x | x | x
Cc1ccc(C#CC[N+]2(CC#Cc3ccc(C)cc3)CCCCC2)cc1 | 59 | 45* | 35 | 24 | 26 | 88* | 89* | 39* | -7 | 13* | 36
CN(C(=O)COc1ccccc1C(=O)NCCOc1ccccc1)c1ccccc1 | 50 | 56* | 51 | 46 | 77* | 69* | 66* | 43* | 1 | -6 | 25
CCN(CC)S(=O)(=O)c1ccc2c(c1)nc(CCC(=O)Nc1cccc(C(F)(F)F)c1)n2CC | 14 | 19 | -6 | -12 | 5 | 3 | x | x | x | x | x
CC(=O)c1cccc(NS(=O)(=O)c2ccc(-c3cnc(C4CC4)o3)cc2)c1 | 37 | 44* | 16 | 15 | 28 | 55 | 49* | 17 | -8 | 3 | 47*
Cc1ccccc1-c1cc(C(=O)Nc2sc(C)c(C)c2C(N)=O)c2ccccc2n1 | 38 | 15 | 5 | -1 | -5 | 9 | x | x | x | x | x
Cc1cc(C)c(S(=O)(=O)NCCc2ccncc2)c(C)c1 | -7 | 9 | 18 | -16 | -27 | x | x | x | x | x | x
CN1C(=O)C(=O)N2C(=C[C@]3(c4c[nH]c5ccccc45)c4ccccc4N[C@H]23)C1=O | x | 5 | x | x | x | x | x | x | x | x | x
c1ccc(CC2CCN(c3ncnc4sccc34)CC2)cc1 | 32 | 55* | 28 | 2 | 10 | 66* | 70* | 33* | 35* | -10 | 53*
CNC(=O)CCc1nc(-c2ccc(C(C)C)cc2)no1 | x | -16 | x | x | x | x | x | x | x | x | x
CCCCOc1ncnc2c1[nH]c1ccc(OC)cc12 | x | -30 | x | -36 | x | -71 | x | x | x | x | x
Cc1nn(C)c(C)c1CNC(=O)c1cnn2c1NC(c1ccccc1)CC2C(F)(F)F (stereo unspecified) | 0 | -13 | -20 | 16 | 16 | 4 | x | x | x | x | x
CCOC(=O)N1CCN(C(=O)C[C@H]2C[C@@]3(C(=O)OC)C(=C[C@H](C(C)(C)C)O[C@@H]3C)N(CCC3=CCCCC3)C2=O)CC1 | x | 7 | x | 1 | x | x | x | x | x | x | x
CCCc1ccc(-c2ccc(/C=C/C(=O)O)cc2)nc1 | 78* | 98* | 71* | 88* | 65* | 71* | 69* | 56* | 91* | 91* | 102*
O=[N+]([O-])c1ccc(N2CCN(Cc3ccccc3)CC2)s1 | 7 | 8 | -69 | -6 | -23 | 52 | 24 | 6 | -8 | x | x
O=C(NC1CCCc2c1cnn2-c1ccc(F)cc1F)c1cccs1 (stereo unspecified) | x | 29 | x | x | x | x | x | x | x | x | x
O=C(c1cccc(S(=O)(=O)N2CCN(c3ccc(F)cc3)CC2)c1)N1CCCC(C(F)(F)F)C1 (stereo unspecified) | 36 | 63* | 20 | 27 | 20 | 57* | 62* | 34* | 7 | -4 | 45*
CN(C)c1cc[n+](Cc2c(Cl)cccc2Cl)cc1 | 46 | 47* | 6 | 0 | 23 | 73* | 67* | 17 | 30* | 5 | 34
O=C(CSc1nnnn1C1CC2CCC1C2)Nc1ccnc2ccccc12 (stereo unspecified) | 49 | 72* | 31 | 23 | 31 | 83* | 85* | 35* | 6 | 2 | 70*
S=C(NCCCN1CCOCC1)N1CCN(c2nc(-c3ccc(Cl)cc3)cs2)CC1 | 16 | 58* | 16 | 25 | 22 | 52 | 37 | 17 | -81 | -2 | 28
COc1cc(C(=O)NC2CCCc3c2cnn3-c2ccccc2F)cc(OC)c1OC (stereo unspecified) | 33 | 46* | 16 | 10 | 37 | 61* | 48* | 34* | 13 | -9 | 19
COc1cc(/C=C2/CCCC(C(=O)C(F)(F)F)=C2O)ccc1O | 0 | 20 | 0 | 14 | 18 | 3 | x | x | x | x | x
CCN1CCCCC(NC(=O)c2ccc(F)cc2)C1=O (stereo unspecified) | x | -10 | x | 15 | x | x | x | x | x | x | x
COC(=O)[C@]12C[C@H](CC(=O)NCCCN3CCCC3=O)C(=O)N(CCc3ccc(OC)c(OC)c3)C1=C[C@H](C(C)C)O[C@@H]2C1CC1 | x | 2 | x | -14 | x | x | x | x | x | x | x
O=C1CCCC[C@@H](O)[C@H](O)C[C@H](c2ccccc2)O1 | -30 | 5 | x | 3 | x | x | x | x | x | x | x
SMILES | NR5A2 inv ag | COUP-TFII inh | NCOA1 inh | SRC2 inh | NCOA3 inh | Gli-Sufu block | Gli antag conf | Gli cytotox | Wnt3a counter | Gal4-VP16 ctr | COUP-TFII conf
COc1ccc(N2CCN(c3ncnc4c3[nH]c3ccccc34)CC2)cc1 | 38 | 52* | 30 | 21 | 32 | 71* | 80* | 24 | 21 | 6 | 61*
N=c1c2c(n(Cc3ccc(F)cc3)c3c1CCC3)CCCC2 | 55 | 39* | 26 | 18 | 44 | 66* | 69* | 25 | 15 | 3 | 25
Cn1c(SCC(=O)NCc2ccc(F)cc2)ncc(C(=O)Nc2ccccc2)c1=O | -14 | 5 | -4 | -5 | -33 | 54 | 30 | 13 | -14 | x | x
Cc1cc(C)nc(/N=C(\N)Nc2ccc(-c3ccccc3)cc2)n1 | 29 | 56* | 25 | 8 | 47 | 67* | 37 | 18 | -95 | 4 | 35
COCc1[nH]nc2c1C(c1cccc(C(F)(F)F)c1)N(c1ccccc1)C2=O (stereo unspecified) | x | 2 | x | -14 | x | x | x | x | x | x | x
CC(NC(=O)CC1CCCCC1)c1ccccc1 (stereo unspecified) | 6 | 5 | -12 | 9 | 6 | -4 | x | x | x | x | x
CCN1CCN(/C=N/c2nc3c(s2)CCCC3)CC1 | 56 | 51* | 46 | 39 | 59 | 53 | 70* | 22 | 80* | 25* | 55*
CCn1cc(CN(C)S(=O)(=O)c2ccc3ccccc3c2)c(C)n1 | 45 | 51* | -1 | -4 | 30 | 53 | 50* | 22 | 28* | 2 | 51*
Cc1ccc(CNc2nc(-c3cccs3)nc3ccccc23)cc1 | 11 | 13 | 25 | -6 | 18 | 50 | 17 | 10 | -37 | x | x
Cc1ccc(C23CC4CC(CC(NC(=O)NN)(C4)C2)C3)cc1 | 1 | 12 | -15 | 2 | 9 | 51 | 9 | -3 | 3 | x | x
